# Calls of active or inactive are those of the source. Calls follow the shape of the dose curve; as a rule, active = well fitted curve in the direction sought with a large enough effect in the repeat runs; inconclusive = weak or mixed curves; inactive = flat fitted curve, though single readings scatter.
# Assay: qHTS assay to test for compound auto fluorescence at 590 nm (red) in HepG2 cell free culture (AID 720684)
# Conditions: cell-free medium autofluorescence, red 540/590 nm; series mostly up to 46 µM; fluorescence, % of Rose Bengal: at the top concentration
# Excerpt: U.S. Tox21 Program National Center for Advancing Translational Sciences [NCATS] NIH Chemical Genomics Center [NCGC] U.S. Environmental Protection Agency [EPA] National Institutes of Environmental Health Sciences [NIEHS] National Toxicology Program [NTP] U.S. Food and Drug Administration [FDA] Tox21 Assay Overview: Compound auto fluorescence often interferes with screening of the compound library against various biological targets and signaling pathways. Some of these compounds may have fluorophoric properties. Such properties may interfere with the assay outputs resulting in false positives and/or negatives. To decrease such complications and ensure the compound activities are relevant in terms of biological response, the Tox21 10K compound library was screened for auto fluorescence. From the fluorophores used as reporter signals in our screening assays, the auto fluorescence equivalencies of compounds against three fluorophores have been evaluated: Triamterene, Fluorescein and Rose Bengal sodium for blue, green and red fluorescence, respectively. The fluorescence intensities were measured using Excitation/Emission wavelengths at 405/460nm, 485/535nm and 540/590nm for blue, green and red labels, respectively. This assay includes the red fluorescence data.
# Tox21 Assay Protocol Summary: 5 uL of culture medium (MEM containing 10% FBS) per well was dispensed into black wall/clear bottom 1536-well plates using a Multidrop Combi Dispenser (ThermoFisher Scientific, Waltham, MA). After 23 nL compound or DMSO vehicle was transferred into assay plate by a pintool work station (Kalypsys, San Diego, CA), fluorescence intensities in the assay plates were measured by an Envision (PerkinElmer, Shelton, CT) plate reader using three labels for measuring blue, green and red fluorescence at […] 460, 535 and 590nm respectively.
# % is scaled to controls: 0 for no effect and ±100 for the full control effect.
row,SMILES,"fluorescence, % of Rose Bengal"
1,CCCC(=O)O[C@]1(C(=O)COC(C)=O)CC[C@H]2[C@@H]3C[C@H](F)C4=CC(=O)C=C[C@]4(C)[C@@]3(F)[C@@H](O)C[C@@]21C,0.0311% (inactive)
2,CC(=O)[C@@]1(O)CC[C@H]2[C@@H]3C=C(Cl)C4=CC(=O)[C@@H]5C[C@@H]5[C@]4(C)[C@H]3CC[C@@]21C,-0.157% (inactive)
3,CN1CCN(CCC=C2c3ccccc3Sc3ccc(S(=O)(=O)N(C)C)cc32)CC1,0.642% (inactive)
4,CCN(CC)CCOC(=O)c1ccc(N)cc1Cl,-0.0163% (inactive)
5,CO[C@H]1C=CO[C@@]2(C)Oc3c(C)c(O)c4c(O)c(c5c(nc6cc(C)ccn65)c4c3C2=O)NC(=O)/C(C)=C\C=C[C@H](C)[C@H](O)[C@@H](C)[C@@H](O)[C@@H](C)[C@H](OC(C)=O)[C@@H]1C,0.453% (inactive)
6,CC(=O)OC[C@H]1O[C@@H](O[C@H]2[C@H](O)[C@@H](OC(=O)c3ccccc3C(=O)O)[C@H](O)O[C@@H]2COC(C)=O)[C@H](O)[C@@H](OC(=O)c2ccccc2C(=O)O)[C@@H]1O,-0.27% (inactive)
7,CC(Oc1ccccc1)C(=O)N[C@@H]1C(=O)N2[C@@H]1SC(C)(C)[C@@H]2C(=O)O (stereo not given in full),-0.436% [at 18.6 µM] (inactive)
8,C[N@+]12CCCC[C@@H]1CCC(=C(c1cccs1)c1cccs1)C2,-0.0084% (inactive)
9,CCc1ccc2c(c1)N(CC(C)CN(C)C)c1ccccc1S2 (stereo not given),0.414% (inactive)
10,CCOc1ccc(N=Nc2ccc(N)cc2N)cc1,-0.118% (inactive)
11,C[Se]CCC(N)C(=O)O (stereo not given),0.254% (inactive)
12,CC1(C)C2CC[C@]3(C)[C@H](C(=O)C=C4[C@@H]5C[C@@](C)(C(=O)O)CC[C@]5(C)CC[C@]43C)[C@@]2(C)CC[C@@H]1O[C@H]1O[C@H](C(=O)O)[C@@H](O)[C@H](O)[C@H]1O[C@@H]1O[C@H](C(=O)O)[C@@H](O)[C@H](O)[C@H]1O (stereo not given in full),0.0169% (inactive)
13,CCCCC(=O)OCC(=O)[C@]1(O)Cc2c(O)c3c(c(O)c2[C@@H](O[C@H]2C[C@H](NC(=O)C(F)(F)F)[C@H](O)[C@H](C)O2)C1)C(=O)c1c(OC)cccc1C3=O,1.5% (inactive)
14,Cc1c(Cl)cccc1Nc1ncccc1C(=O)O,0.131% (inactive)
15,O=[n+]1ccn([O-])c2ccccc21,0.0956% (inactive)
16,CC1(C)S[C@@H]2[C@H](NC(=O)[C@H](NC(=O)N3CCN(S(C)(=O)=O)C3=O)c3ccccc3)C(=O)N2[C@H]1C(=O)O,-0.173% (inactive)
17,O=P(O)(O)OC(Cn1cncn1)(Cn1cncn1)c1ccc(F)cc1F,-0.123% (inactive)
18,CC(=O)N[C@@H]([C@@H](O)[C@H](O)[C@H](O)CO)[C@@H](O)CC(=O)C(=O)O,0.0301% (inactive)
19,CCC(=O)OCC(=O)[C@@]1(OC(=O)CC)[C@H](C)C[C@H]2[C@H]3[C@H]([C@@H](O)C[C@@]21C)[C@@]1(C)C=CC(=O)C=C1C[C@H]3Cl,0.621% [at 18.6 µM] (inactive)
20,C#C[C@]1(O)CC[C@H]2[C@@H]3CCC4=C/C(=N/O)CC[C@@H]4[C@H]3CC[C@@]21CC,0.0774% (inactive)

row,SMILES,"fluorescence, % of Rose Bengal"
1,CC(C)CCCC(C)NC(C)C (stereo not given),0.0137% (inactive)
2,N=C(N)c1ccc(OCCCOc2ccc(C(=N)N)cc2Br)c(Br)c1,0.156% (inactive)
3,Cn1c(=O)c2c(ncn2CCOC(=O)C(C)(C)Oc2ccc(Cl)cc2)n(C)c1=O,-0.126% (inactive)
4,COc1cc2[nH]c(C)c(CCN3CCN(c4ccccc4)CC3)c2cc1OC,0.0254% (inactive)
5,O=C(O)CC/C=C\CC[C@@H]1[C@@H](N2CCCCC2)[C@@H](O)C[C@@H]1OCc1ccc(-c2ccccc2)cc1,0.419% (inactive)
6,O=C(NOC[C@H](O)CO)c1ccc(F)c(F)c1Nc1ccc(I)cc1F,0.181% (inactive)
7,CCCCC(F)(F)[C@@]1(O)CC[C@H]2[C@@H](CC(=O)[C@@H]2CCCCCCC(=O)O)O1,-0.193% (inactive)
8,O=S(O)CNc1ccc(S(=O)(=O)c2ccc(NCS(=O)O)cc2)cc1,0.109% (inactive)
9,CC(=O)[C@@]1(O)CC[C@H]2[C@@H]3C=C(Cl)C4=CC(=O)CC[C@]4(C)[C@H]3CC[C@@]21C,-0.174% (inactive)
10,S=C=Nc1ccc(N=C=S)cc1,-0.0039% (inactive)
11,O=C1/C(=C\c2cccs2)CCC/C1=C\c1cccs1,-0.131% (inactive)
12,CCCC(=O)O[C@]1(C(=O)COC(=O)CC)[C@@H](C)C[C@H]2[C@@H]3CCC4=CC(=O)C=C[C@]4(C)[C@@]3(F)[C@@H](O)C[C@@]21C,0.144% (inactive)
13,C=C1/C(=C\C=C2/CCC[C@]3(C)[C@@H]([C@H](C)OCCC(C)(C)O)CC[C@@H]23)C[C@@H](O)C[C@@H]1O,0.0478% (inactive)
14,Nc1ncnc2c1ncn2[C@@H]1O[C@H](COP(=O)(O)OP(=O)(O)OP(=O)(O)O)[C@@H](O)[C@H]1O,-0.358% (inactive)
15,Cc1ncc(COP(=O)(O)O)c(CN)c1O,0.335% (inactive)
16,CN(C)CC/C=C1/c2ccccc2CSc2ccccc21,-0.313% [at 18.6 µM] (inactive)
17,C=CCOc1ccc(CC(=O)O)cc1Cl,-0.185% (inactive)
18,Cc1cccc(Nc2ncccc2C(=O)O)c1C,0.0334% (inactive)
19,OCCO[C@@H]1[C@@H](O)[C@H](O)[C@@H](CO)O[C@@H]1O,-0.0135% (inactive)
20,CC[N+](C)(C)Cc1ccccc1Br,-0.342% [at 18.6 µM] (inactive)

# From PubChem BioAssay (Tox21)
